PubChem BioAssay
Activity calls are given as the source filed them. Unless noted, no rule for the calls is given here.

Columns and labels:
[1] = system: Wnt5a (protein binding on small-molecule microarray); test: small molecules binding Wnt5a protein – biophysical, small-molecule microarray, 635/667 nm fluorescence, primary screen (AID 1142); conditions: 635 nm fluorescence, higher = more signal;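 also: fluorescence read at 667 nm with signal to noise per printed feature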
[2] = ATP-based viability of Huh7 replicon cells – cell-based, CellTiter-Glo luminescence, basal, 48 h, cytotoxicity control for HCV replication inhibitor project, primary screen (AID 1143); conditions: higher = more signal, called active from +8 up or from −8 down;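 also: Huh7 hepatoma cells carrying a hepatitis C replication reporter with no stimulus; test concentration not given here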
[3] = Pseudomonas biofilm growth suppression – PAO1 strain, BacTiter-Glo luminescence, LB-PBS, primary screen (AID 1144); conditions: P. aeruginosa PAO1 biofilm, 12 h, higher = more signal
[4] = basal CRE-LacZ reporter activity in PC12 – cell-based, unstimulated, primary screen (AID 1145); conditions: no forskolin, luminescence, 4.5 h, higher = more signal, called active from +8 up or from −8 down
[5] = forskolin-driven CRE-LacZ activity in PC12 – cell-based, CRE-LacZ reporter, forskolin-stimulated, primary screen (AID 1146); conditions: luminescence, 4.5 h, higher = more signal, called active from +8 up or from −8 down;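 also: PC12 cells with 6xCRE LacZ reporter stimulated by forskolin 10 µM; beta-galactosidase reporter signal reflecting CREB driven transcription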
[6] = biological target: Streptavidin (Streptomyces avidinii) (UniProt P22629); test: compounds binding control protein streptavidin – biophysical, small-molecule microarray, 635/667 nm fluorescence, artefact control for SMM compound annotation, primary screen (AID 1147); conditions: higher = more signal;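 also: signal reflects streptavidin binding to arrayed compounds as a control protein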
Chain of Streptavidin (Streptomyces avidinii) (P22629 whole entry, looked up): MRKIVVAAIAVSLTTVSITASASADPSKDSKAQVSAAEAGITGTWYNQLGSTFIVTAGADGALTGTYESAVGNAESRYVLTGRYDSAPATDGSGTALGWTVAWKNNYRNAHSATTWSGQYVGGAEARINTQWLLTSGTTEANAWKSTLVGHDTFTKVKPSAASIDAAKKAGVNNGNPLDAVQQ

[7] = probe aInhba binding on compound microarray – biochemical, small-molecule microarray, 635/667 nm fluorescence, primary screen (AID 1148); conditions: higher = more signal;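 also: score merges 667nm spot fluorescence with signal-to-noise for antibody binding to printed compounds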
Torsin-1A (Homo sapiens) [8] = biological target: Torsin-1A (Homo sapiens) (UniProt O14656); test: TOR1A wild-type binding on microarray – cell lysate, small-molecule microarray, lysate, 635/667 nm, primary screen (AID 1149); conditions: COS7 hTOR1A-WT lysate, 635 nm fluorescence, higher = more signal
Chain of Torsin-1A (Homo sapiens) (O14656 whole entry, looked up): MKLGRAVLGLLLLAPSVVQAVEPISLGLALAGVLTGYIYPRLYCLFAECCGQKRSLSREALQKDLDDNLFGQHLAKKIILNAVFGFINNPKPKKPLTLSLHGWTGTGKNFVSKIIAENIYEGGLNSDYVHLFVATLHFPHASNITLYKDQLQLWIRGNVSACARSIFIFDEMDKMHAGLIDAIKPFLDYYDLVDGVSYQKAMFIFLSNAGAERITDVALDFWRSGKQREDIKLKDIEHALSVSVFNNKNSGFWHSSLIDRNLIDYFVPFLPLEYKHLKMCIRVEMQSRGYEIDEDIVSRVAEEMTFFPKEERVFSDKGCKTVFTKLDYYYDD

Torsin-1A (Homo sapiens) [9] = biological target: Torsin-1A (Homo sapiens) (UniProt O14656); test: torsin A mutant lysate binding on microarrays – cell lysate, small-molecule microarray, COS7 lysate, 635/667 nm fluorescence, primary screen (AID 1150); conditions: COS7 hTOR1A mutant lysate, 635 nm fluorescence, higher = more signal;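 also: score pools 667 nm emission and signal to noise measuring lysate protein binding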
[10] = system: Sonic hedgehog protein (Shh); test: Sonic hedgehog microarray binding compounds – biochemical, small-molecule microarray, 635/667 nm fluorescence, primary screen (AID 1151); conditions: 635 nm fluorescence, higher = more signal;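 also: Shh protein binding to compounds spotted on small-molecule microarray slides; score combines spot fluorescence intensity with signal-to-noise across triplicate slides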
[11] = optical density shifts of acrAB sulA E. coli – strain DRC41, OD650, 48 h, E. coli filamentation inducer project, primary screen (AID 1152); conditions: higher = more signal, called active from +8 up or from −8 down;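 also: E. coli MC1000 strain DRC41 lacking acrAB efflux pump and sulA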
[12] = probe aLefty1 binding on compound microarray – biochemical, small-molecule microarray, 635/667 nm fluorescence, primary screen (AID 1153); conditions: higher = more signal;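 also: score merges spot fluorescence with signal-to-noise ratio from the scanned slide images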
[13] = plasmodial surface anion channel blockers, osmotic lysis – cell-based, P. falciparum Indochina, OD700, 1 h, primary screen (AID 1154); conditions: P. falciparum Indochina infected RBC osmotic lysis, higher = more signal, called active from +8 up or from −8 down
[14] = plasmodial surface anion channel blockers, osmotic lysis – cell-based, P. falciparum Indochina, OD700, 2 h, primary screen (AID 1155);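 also: lysis reports solute entry through the parasite surface anion channel PSAC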; conditions: P. falciparum Indochina infected erythrocytes, higher = more signal, called active from +8 up or from −8 down
[15] = changes in parasitized red cell lysis, either direction – P. falciparum Indochina, OD700, 3 h, PSAC antagonist project, primary screen (AID 1156); conditions: P. falciparum-infected erythrocytes, osmotic lysis, higher = more signal, called active from +8 up or from −8 down
[16] = plasmodial surface anion channel blockers, osmotic lysis – cell-based, P. falciparum Indochina, OD700, 18 h, primary screen (AID 1157); conditions: P. falciparum Indochina infected erythrocytes, osmotic lysis OD700, 18 h; higher = more signal, called active from +8 up or from −8 down
[17] = S6 kinase pathway phospho-S6 level changes – cell-based, A549, cytoblot, luminescence, serum-stimulated, primary screen (AID 1158); conditions: 5 h, higher = more signal;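 also: serum-stimulated A549 lung adenocarcinoma cells; signal is phosphorylated S6 detected by cytoblot immunostaining with HRP secondary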
[18] = biological target: NADPH oxidase 2 (Homo sapiens) (UniProt P04839); test: compounds shifting NOX2 Amplex Red fluorescence – cell-based, HEK293-NOX2, PMA-stimulated, NOX inhibitor project, primary screen (AID 1159); conditions: 45 min, higher = more signal, called active from +8 up or from −8 down; also: test concentration not given here
Chain of NADPH oxidase 2 (Homo sapiens) (P04839 whole entry, looked up): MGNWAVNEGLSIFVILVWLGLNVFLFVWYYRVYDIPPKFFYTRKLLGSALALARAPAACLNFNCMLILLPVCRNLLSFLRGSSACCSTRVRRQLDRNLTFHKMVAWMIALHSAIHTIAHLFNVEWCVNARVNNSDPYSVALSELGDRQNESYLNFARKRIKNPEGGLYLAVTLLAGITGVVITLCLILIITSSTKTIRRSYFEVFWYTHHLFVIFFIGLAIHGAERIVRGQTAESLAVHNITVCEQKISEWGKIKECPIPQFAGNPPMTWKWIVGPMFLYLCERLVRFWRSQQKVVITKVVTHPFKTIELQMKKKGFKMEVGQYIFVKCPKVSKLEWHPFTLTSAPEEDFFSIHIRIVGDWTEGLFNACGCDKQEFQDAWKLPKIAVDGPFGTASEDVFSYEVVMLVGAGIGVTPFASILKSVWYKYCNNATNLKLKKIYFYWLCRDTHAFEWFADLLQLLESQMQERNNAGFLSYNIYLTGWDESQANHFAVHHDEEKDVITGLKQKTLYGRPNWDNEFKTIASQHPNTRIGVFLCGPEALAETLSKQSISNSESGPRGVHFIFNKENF

[19] = biological target: NADPH oxidase 4 (Homo sapiens) (UniProt Q9NPH5); test: compounds shifting NOX4 Amplex Red fluorescence – cell-based, HEK293-NOX4, tetracycline-induced, NOX inhibitor project, primary screen (AID 1160); conditions: HEK293-NOX4, Amplex Red H2O2 fluorescence, 45 min; higher = more signal, called active from +8 up or from −8 down
Chain of NADPH oxidase 4 (Homo sapiens) (Q9NPH5 whole entry, looked up): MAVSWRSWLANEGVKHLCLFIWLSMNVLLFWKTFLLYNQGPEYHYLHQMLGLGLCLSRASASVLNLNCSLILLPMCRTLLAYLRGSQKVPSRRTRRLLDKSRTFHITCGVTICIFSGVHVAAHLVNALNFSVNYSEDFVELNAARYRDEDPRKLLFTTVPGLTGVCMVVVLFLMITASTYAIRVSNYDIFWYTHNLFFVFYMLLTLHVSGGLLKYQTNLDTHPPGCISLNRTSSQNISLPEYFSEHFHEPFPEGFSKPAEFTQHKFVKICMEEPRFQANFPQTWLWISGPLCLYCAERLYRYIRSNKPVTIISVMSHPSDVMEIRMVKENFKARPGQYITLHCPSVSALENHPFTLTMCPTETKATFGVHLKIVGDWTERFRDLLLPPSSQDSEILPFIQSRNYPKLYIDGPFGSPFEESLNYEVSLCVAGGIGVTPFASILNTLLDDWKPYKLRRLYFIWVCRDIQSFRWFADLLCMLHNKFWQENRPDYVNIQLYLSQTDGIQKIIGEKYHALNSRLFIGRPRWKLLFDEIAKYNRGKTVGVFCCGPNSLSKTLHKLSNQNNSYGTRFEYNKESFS

[20] = biological target: NADPH oxidase 5 (Homo sapiens) (UniProt Q96PH1); test: compounds shifting NOX5 Amplex Red fluorescence – cell-based, HEK293-NOX5, NOX inhibitor project, primary screen (AID 1161); conditions: HEK293-NOX5, ionomycin, 45 min, higher = more signal
Chain of NADPH oxidase 5 (Homo sapiens) (Q96PH1 whole entry, looked up): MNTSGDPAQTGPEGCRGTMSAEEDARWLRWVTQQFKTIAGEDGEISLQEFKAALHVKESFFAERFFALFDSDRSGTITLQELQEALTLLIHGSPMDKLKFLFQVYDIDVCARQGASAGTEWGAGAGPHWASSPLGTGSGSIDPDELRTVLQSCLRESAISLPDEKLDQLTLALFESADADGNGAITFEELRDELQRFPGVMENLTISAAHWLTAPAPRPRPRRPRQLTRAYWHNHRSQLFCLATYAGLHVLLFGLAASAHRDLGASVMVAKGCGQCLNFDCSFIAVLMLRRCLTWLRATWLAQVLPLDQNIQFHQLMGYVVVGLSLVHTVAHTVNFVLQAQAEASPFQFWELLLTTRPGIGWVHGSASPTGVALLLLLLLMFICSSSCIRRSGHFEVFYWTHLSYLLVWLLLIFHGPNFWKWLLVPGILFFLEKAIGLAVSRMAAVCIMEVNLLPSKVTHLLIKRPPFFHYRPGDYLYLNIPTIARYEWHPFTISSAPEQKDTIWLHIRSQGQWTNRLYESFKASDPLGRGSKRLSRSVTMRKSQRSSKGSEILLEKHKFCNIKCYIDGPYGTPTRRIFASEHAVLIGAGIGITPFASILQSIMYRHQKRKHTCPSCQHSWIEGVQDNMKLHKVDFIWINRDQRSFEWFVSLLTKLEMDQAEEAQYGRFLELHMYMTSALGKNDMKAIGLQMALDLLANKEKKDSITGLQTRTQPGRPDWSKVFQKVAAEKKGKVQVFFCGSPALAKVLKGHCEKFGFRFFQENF

Row | Compound | composite z-score [1] | z-score [2] | z-score [3] | z-score [4] | z-score [5] | composite z-score [6] | composite z-score [7] | composite z-score (Torsin-1A (Homo sapiens) [8]) | composite z-score (Torsin-1A (Homo sapiens) [9]) | composite z-score [10] | z-score [11] | composite z-score [12] | z-score [13] | z-score [14] | z-score [15] | z-score [16] | z-score [17] | z-score [18] | z-score [19] | z-score [20]
1 | CC(C)(C)OC(=O)CC[C@@]1(C(=O)NCCN2CCOCC2)N=C(c2ccc(OCCCO)cc2)O[C@@H]1c1ccccc1CN=[N+]=[N-] | -0.119 | 0.0704 (inactive) | -0.495 (inactive) | -0.277 (inactive) | 0.54 (inactive) | 1.01 | -0.0494 | -0.428 | 0.467 | -0.919 | -0.936 (inactive) | -0.0255 | 24.4 (active) | 11.3 (active) | 0.0031 (inactive) | 1.21 (inactive) | -0.464 | 0.73 (inactive) | 1.46 (inactive) | 1.54
2 | CC(=O)NCCCC[C@@H]1NC(=O)[C@H]2C[C@@H](C(=O)NCCCCCCNC(=O)CS)[C@@H](c3cccc(OCCO)c3)N2C1=O | 0.538 | 0.348 (inactive) | -0.286 (inactive) | -0.813 (inactive) | -0.78 (inactive) | -0.64 | -0.0448 | 1.43 | 1.22 | 1.32 | -0.337 (inactive) | -0.101 | 3.07 (inactive) | 0.858 (inactive) | 1.18 (inactive) | 0.448 (inactive) | -0.754 | 1.6 (inactive) | -0.667 (inactive) | 0.443
3 | [N-]=[N+]=Nc1ccccc1C[C@]1(C(=O)N2CCOCC2)N=C(c2ccc(OCCCO)cc2)O[C@H]1c1ccccc1N=[N+]=[N-] | 0.936 | -4.16 (inactive) | -0.781 (inactive) | 0.0686 (inactive) | -2.38 (inactive) | 1.79 | 0.0757 | 1.32 | 0.946 | 1.76 | 1.76 (inactive) | 0.15 | 30.7 (active) | 25.3 (active) | 1.18 (inactive) | 6.73 (inactive) | 2.28 | -2.86 (inactive) | 0.383 (inactive) | -2.57
4 | CCCNC(=O)[C@@]1(Sc2ccc(C)cc2)CC(=O)N(Cc2ccccc2Cl)[C@@H]1c1ccc(CO)cc1I | -0.618 | -1.23 (inactive) | 0.0611 (inactive) | 0.479 (inactive) | 1.44 (inactive) | -0.255 | 0.216 | -1.61 | -1.42 | -0.537 | 0.244 (inactive) | 1.08 | 5.36 (inactive) | 0.773 (inactive) | 0.206 (inactive) | 0.303 (inactive) | 0.009 | 1.24 (inactive) | -1.41 (inactive) | 1.87
5 | C=CCNC(=O)[C@H]1[C@@H]2C(=O)O[C@@H](c3ccccc3)[C@@H](c3ccccc3)N2[C@@H](c2ccccc2OCCO)[C@]12C(=O)N(C(=O)OCCOC)c1ccc(C#Cc3ccc(OC)cc3)cc12 | 0.571 | -2.77 (inactive) | -0.394 (inactive) | 1.12 (inactive) | -0.261 (inactive) | 0.12 | -0.149 | 0.292 | 0.51 | 0.168 | 0.296 (inactive) | 0.0114 | 2.46 (inactive) | 1.98 (inactive) | 0.0435 (inactive) | 1.25 (inactive) | 0.638 | 1.74 (inactive) | 0.404 (inactive) | 0.673
6 | COc1ccc([Si](C)(C)[C@@H]2[C@@H](CC(=O)N3CCC[C@H]3CO)O[C@]3(C(=O)N(Cc4cccc(N5CCCCC5=O)c4)c4ccccc43)[C@H]2C)cc1 | -0.104 | -2.77 (inactive) | -0.331 (inactive) | 0.105 (inactive) | -0.95 (inactive) | -0.164 | -0.176 | 0.594 | 0.81 | 1.68 | 0.422 (inactive) | 0.0046 | 3.85 (inactive) | 1.23 (inactive) | -1.02 (inactive) | 0.278 (inactive) | 0.067 | 2.88 (inactive) | 1.64 (inactive) | 4.73
7 | COC(=O)[C@@]1(Cc2ccc(F)cc2)[C@H]2c3cc(C(=O)N4CCCC4)n(Cc4cc(F)cc5c4OCOC5)c3C[C@H]2CN1C(=O)c1ccccc1 | 0.547 | -3.39 (inactive) | 0.403 (inactive) | -0.372 (inactive) | 0.755 (inactive) | 1.57 | 0.328 | -0.659 | -0.212 | 0.229 | -2.25 (inactive) | 0.617 | 3.29 (inactive) | 0.273 (inactive) | 3.36 (inactive) | 0.886 (inactive) | 0.0568 | -0.332 (inactive) | 0.115 (inactive) | 0.853
8 | CC1CC/C=C\[C@H]2OC34C=CCN(Cn5nnc6ccccc65)C(=O)[C@H]3N(CCCCCCO)C(=O)[C@@H]4C2C(=O)O1 (stereo not given in full) | -0.755 | 0.835 (inactive) | -1.18 (inactive) | -0.0859 (inactive) | 0.19 (inactive) | -0.399 | -0.12 | -1.51 | -1.11 | -0.415 | 0.699 (inactive) | 0.0999 | 0.59 (inactive) | -0.139 (inactive) | -0.248 (inactive) | 0.527 (inactive) | 1.2 | 1.02 (inactive) | 0.515 (inactive) | 2.37
